Results from PubChem BioAssay AID2685 (National Center for Advancing Translational Sciences (NCATS), 2010).
Screen size: about 320,000 compounds; about 2,100 (0.66%) were called active. Inconclusive results (about 53%) are left out. Calls come from the whole dose curve; as a rule, active = well fitted inhibition curve with a large enough effect in the signal ratio, with a control signal flat (not every such curve was filed as active); inconclusive = small, poorly fitted or top-dose-only effect, or effect the other way, or a change in a side signal; inactive = flat fitted curve, though single readings scatter; the % refers to the signal ratio. The full list was thinned out, with actives kept by preference.

experiment: qHTS Assay for Lipid Storage Modulators in Drosophila S3 Cells; details: BODIPY lipid droplet fluorescence, 18-24 h, cells fed with added oleic acid; cell number change: measured here: cell count max response; series mostly up to 46.1 µM;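 for cell number change: cells counted by Cell Tracker Red CMTPX staining in the red channel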; for lipid storage change, negative = inhibition: % is set by controls: 0 for no effect and ±100 for the full control effect
In short: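 Drosophila S3 cells got compounds at several concentrations plus oleic acid (400 uM solution). Laser-scanning cytometry with 488 nm excitation read lipid droplets at 500-530 nm and cells at 575-640 nm. Percent activity was relative to 20 uM Triacsin C.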
Potency is the fitted concentration of half-maximal effect.

Compound | Potency | cell number change | lipid storage change, negative = inhibition
CC(=O)C1=C(O)C(=O)N(CCN2CCOCC2)C1c1ccccc1 (centres undefined) | 20.6 µM (active) | 1.7% | 
CS(=O)(=O)N1CCN(c2ccccc2NC(=O)c2ccc([N+](=O)[O-])o2)CC1 | inactive | -11.1% | 
Cc1cc2nc(NC3=NCN(CCN4CCOCC4)CN3)nc(C)c2cc1C | inactive | -6.7% | 
CCN1CCN(C(=O)CNC(=O)c2nn(-c3ccc(OC)cc3)c(=O)c3ccccc23)CC1 | inactive | 8.11% | 
O=C(CNc1cccc2ccccc12)N/N=C/c1ccc([N+](=O)[O-])o1 | 16.4 µM (active) | -25.8% | 
COc1ccc2c(c1)C(C)=CC(C)(C)N2C(=O)C(C)N1C(=O)c2ccccc2C1=O (centres undefined) | inactive | 1.95% | 
Cc1ccc(-c2nc(CN3CCCCC3)cc(CN3CCCCC3)c2O)cc1 | inactive | 4.96% | 
Cc1ccc(NS(=O)(=O)c2ccc3c(c2)NC(=O)CO3)c(C)c1 | inactive | -9.44% | 
CN(c1ccccc1)C(c1ccc(F)cc1)c1nnnn1CC1CCCO1 (centres undefined) | inactive |  | 
Cc1[nH]n(-c2ccc(Cl)cc2)c(=O)c1N=Nc1cccnc1 | inactive | 8.32% | 
Cc1[nH]c2ccccc2c1SCC(=O)N1CCC(C)CC1 | inactive | -5.95% | 
COc1ccc(NC(=S)N(CCc2nc3cc(C)c(C)cc3[nH]2)Cc2cccnc2)cc1 | inactive |  | 
O=C(O)c1cccc(Nc2ncnc3ccccc23)c1 | 25.9 µM (active) | -4.45% | 
CC(=O)Nc1ccc(NC(=O)CSc2nnc(C3CC3)n2C)cc1 | inactive | -6.84% | 
Cc1nn(CC(=O)Nc2ccc(N(C)C)cc2)c(C)c1[N+](=O)[O-] | inactive | -14.5% | 
CCOC(=O)C1=NNC2C(=O)N(CC)C(=O)C12 (centres undefined) | 13 µM (active) | 12.2% | 
COc1cccc(C(=O)N(Cc2nc(-c3cccc(C)c3)no2)C(C)C)c1OC | 18.4 µM (active) | -16.8% | 
O=C(C1CC(=O)N(c2ccccc2)C1)N1CCN(C2=NS(=O)(=O)c3ccccc32)CC1 (centres undefined) | inactive |  | 
COc1ccc(S(=O)(=O)N2CCN(C(=O)C3CC3)CC2)cc1 | inactive | 0.403% | 
O=C1NC(=S)N/C1=C\c1ccccc1OCc1ccc(C(=O)O)cc1 | inactive | -1.56% | 
COC(=O)C1=CN(c2cccc(C)c2)C=C(C(=O)OC)C1c1cc(OC)c(O)c([N+](=O)[O-])c1 | 25.9 µM (active) | -3.94% | 
O=C(CN1CCCCCC1)Nc1ccc([N+](=O)[O-])cc1Cl | inactive | -17.1% | 
CCn1nc(NS(=O)(=O)c2ccc(F)cc2)c2cc3cccc(C)c3nc21 | inactive | -26.3% | 
O=C(c1ccc(CS(=O)c2cccc(Cl)c2)o1)N1CCCCCC1 (centres undefined) | inactive | -0.885% | 
COc1ccc(N(CC(=O)NC2CC3CCC2C3)S(=O)(=O)c2ccc(C)cc2)cc1OC (centres undefined) | inactive | 8.82% | 

Compound | Potency | cell number change | lipid storage change, negative = inhibition
COc1ccc(-n2c(=S)[nH]c3cc(C(=O)Nc4ccc(OC)c(OC)c4)ccc3c2=O)cc1 | inactive | 1.06% | 
CCOc1ccc(CNc2ccc(N3CCN(Cc4ccccc4)CC3)cc2)cc1 | 2.31 µM (active) |  | 
CC(=O)NC12CC3CC(C1)CC(C(=O)OCC(=O)NC(=O)c1cccn1C)(C3)C2 | inactive | -12.7% | 
CC(C)Oc1ccc(CNC(=O)Cn2c(=O)c3cccn3c3cccnc32)cc1 | inactive | -16.2% | 
CC(C)C(c1nnnn1C1CCCC1)N1CCCCC1 (centres undefined) | inactive | -26.8% | 
CC(=O)Nc1c(O)nc(SCC(=O)N2CCCCC2)[nH]c1=O | inactive | -10.1% | 
COc1ccccc1NC(=O)c1nc(S(=O)(=O)Cc2ccccc2)ncc1Cl | inactive | -4.72% | 
OC1(c2ccccc2)CCN(Cc2ccccc2)C2CCCCC21 (centres undefined) | inactive | -0.282% | 
O=C(C1=C[C@@H](c2coc3ccccc3c2=O)C[C@@H](OCCCCO)O1)N1CCN(Cc2ccc3c(c2)OCO3)CC1 | inactive | -4.69% | 
CC(C(=O)N1CCc2ccccc2C1)N(c1ccccc1)S(C)(=O)=O (centres undefined) | 2.06 µM (active) | -18% | 
CCc1ccc(C(=O)/C=C/c2ccc([N+](=O)[O-])o2)cc1 | 1.3 µM (active) | -21.1% | 
Cc1ccc(C)c(C2C(=O)c3ccccc3C2=O)c1 | inactive | -8.26% | 
CCOC(=O)c1[nH]c2cc(OC)c(OC)cc2c1NC(=O)c1nonc1C | inactive | -8.79% | 
CCOc1ccc(NC(=O)CN(C)C(=O)COc2cccc3c2OC(C)(C)C3)cc1OCC | inactive | -24.3% | 
O=C(OCCOCCN=C1NS(=O)(=O)c2ccccc21)c1ccc(F)cc1 | 1.64 µM (active) | 13.2% | 
O=C(NCCCN1CCOCC1)C1(c2ccccc2)CCOCC1 | 3.66 µM (active) | 2.27% | 
c1ccc(CCCN2CCOCC2)cc1 | inactive | 11.8% | 
Cc1ccc(C(=O)N2CCN(c3ccc(NC(=O)c4cccnc4)cc3)CC2)cc1 | inactive | 4.57% | 
CCCCN1C2CCCC1CC(NC(=O)c1cccc(Cl)c1)C2 (centres undefined) | inactive | -7.62% | 
CCc1ccccc1NC(=O)c1cnc2n(c1=O)CCS2 | inactive | -5.43% | 
Cc1ccc2nc(SC(C)C(=O)N3CCCC3)[nH]c2c1 (centres undefined) | inactive | 17.4% | 
O=C(CN(C(=O)CCC(=O)Nc1nccs1)c1ccccc1F)NCCc1ccccc1 | inactive | 18.7% | 
O=C(CCCn1c(=O)[nH]c2ccsc2c1=O)N1CCN(c2ccccn2)CC1 | inactive | -2.15% | 
NC(=O)c1ccsc1NC(=O)COC(=O)COc1ccccc1F | inactive | -3.04% | 
CCC1=NN2C(=N)/C(=C/c3ccc(OS(=O)(=O)c4ccccc4)c(OC)c3)C(=O)N=C2S1 | 1.84 µM (active) | 4.58% | 

Compound | Potency | cell number change | lipid storage change, negative = inhibition
CCC(=O)Nc1nn(C)c2nc3c(C)cccc3cc12 | inactive | -9.14% | 
Cc1nc(N2CCCCC2)sc1C(=O)c1cccc([N+](=O)[O-])c1 | inactive | -2.77% | 
CCS(=O)(=O)N1CCN(S(=O)(=O)c2ccc(S(=O)(=O)NC3CC3)cc2)CC1 | 6.51 µM (active) | 8.57% | 
O=C(NCc1nnc(SCC(=O)N2CCc3ccccc32)o1)c1cccs1 | inactive | -1.06% | 
CS(=O)(=O)Nc1ccc(S(=O)(=O)NCCc2ccccc2)cc1 | inactive |  | 
CCC(Sc1nc(C)cc(=O)[nH]1)C(=O)Nc1nc2c(s1)CCCC2 (centres undefined) | 14.6 µM (active) | -8.37% | 
FC(F)(F)c1cc(C(F)(F)F)c2ccc(N3CCN(c4ncccn4)CC3)nc2n1 | inactive | 9.76% | 
O=C(NN=C1CCCC1)c1ccccc1[N+](=O)[O-] | inactive | 7.42% | 
Cc1cc(C)c2c(N)c(C(=O)Nc3ccc(C)c(C)c3)sc2n1 | inactive | -1.35% | 
COC(=O)c1ccc(NS(=O)(=O)c2ccc(OC)cc2)cc1 | inactive |  | 
O=C(CSc1nc2ccccc2[nH]1)NCC1CCCO1 (centres undefined) | inactive | 1.54% | 
COc1ccc(CNc2nc(S(=O)(=O)c3ccccc3)c(Cl)s2)cc1OC | inactive | -10.4% | 
N#Cc1ccsc1NC(=O)CN(Cc1ccccc1)Cc1ccccc1 | inactive | -9.01% | 
CCCOc1cccc(C(=O)N(Cc2ccco2)C2CCS(=O)(=O)C2)c1 (centres undefined) | inactive | -9.39% | 
COc1ccc(Br)cc1CNC(=O)CCC(=O)n1nc(C)c2ccccc21 | inactive | -11.3% | 
O=CN1CCN(C(=O)C(=O)c2cn(CC(=O)N3CCCCC3)c3ccccc23)CC1 | inactive | 4.31% | 
Cc1nc2ccccc2c(=O)n1/N=C/c1ccccc1O | inactive | 14.5% | 
CC(C)C(NC(=O)c1ccccc1)C(=O)OCn1nnc2ccccc2c1=O (centres undefined) | 16.4 µM (active) | -15.7% | 
O=C(NCCO)c1cc2c([nH]c3ccccc32)c(-c2ccccc2)n1 | inactive | -12.4% | 
O=C(CSc1nncs1)Nc1ccc(N2CCCCC2)cc1 | inactive | -24% | 
O=C(CCc1nnc2n(Cc3ccc(Cl)cc3)c(=O)c3ccccc3n12)NCCCN1CCOCC1 | inactive |  | 
COc1ccc2[nH]c3c(=O)n(CCCC(=O)NC4CCC(C)CC4)c(=S)[nH]c3c2c1 (centres undefined) | 2.31 µM (active) | 6.49% | 
CCOc1ccc(NC(=O)COc2ccc3c(c2)CCC3)cc1OC | inactive | -12.3% | 
O=C(CSc1cn[nH]n1)Nc1ccccc1F |  | 16.5% | -23.4% [at 0.0737 µM] (inactive)
CCOC(=O)CNC(=O)N1CCCC(C(=O)c2cc(C)c(OC)c(C)c2)C1 (centres undefined) | inactive | 16.3% | 

Compound | Potency | cell number change | lipid storage change, negative = inhibition
Cc1cc(C)nc(SCC(=O)Nc2nccs2)n1 | inactive | 13.1% | 
COc1ccc(C(C(=O)NCC2CCCO2)N(Cc2cccs2)C(=O)c2snc(C(N)=O)c2N)cc1OC (centres undefined) | inactive | 25.6% | 
CCCCCOC(=O)c1ccccc1C(=O)O | inactive | 16.1% | 
Nc1[nH]nc2nc(N3CCOCC3)nc(-c3ccccc3)c12 | inactive | -23.8% | 
COc1cc(OC)cc(C(=O)NC(C)CNc2ccc(Cl)cc2[N+](=O)[O-])c1 (centres undefined) | 16.4 µM (active) | -19.1% | 
O=S(=O)(c1ccc(Oc2ccccc2)cc1)N1CCOCC1 | inactive |  | 
O=C(CCl)N1c2ccccc2SCC1c1ccccc1 (centres undefined) | 1.03 µM (active) | -4.27% | 
Cc1cc(C)c(S(=O)(=O)N2CCOC2CNC(=O)C(=O)NCCCN2CCOCC2)c(C)c1 (centres undefined) | inactive | 8.11% | 
CCCn1nc(C(=O)N2CCN(S(=O)(=O)c3ccc(C)c(C)c3)CC2)c2ccccc2c1=O | 11.6 µM (active) | 29.1% | 
O=S(=O)(c1ccc2ccccc2c1)N1CCN(C2CCN(Cc3ccccc3)CC2)CC1 | 5.8 µM (active) | 21% | 
CCOc1ccccc1OCC(=O)NN1Cc2ccccc2C1=N | inactive |  | 
Cc1cc2c(NCc3ccccc3)ncnc2s1 | inactive | -12.9% | 
COc1ccc(N2CCN(CC(=O)Nc3cccc(S(=O)(=O)N4CCOCC4)c3)CC2)cc1 | 16.4 µM (active) | -21.6% | 
COC(=O)C1CCN(C(=O)c2ccc(Cl)c(S(=O)(=O)NCc3cccnc3)c2)CC1 | inactive | 20.6% | 
O=C(Nc1ccc(Cl)cc1)Nc1nnc(Cc2ccc([N+](=O)[O-])cc2)s1 | inactive | 3.06% | 
Cc1ccc(C(CNC(=O)Nc2ccccc2)N2CCN(C)CC2)cc1 (centres undefined) | 7.31 µM (active) | 20.2% | 
Cc1oc(C(=O)O)cc1COc1cccc2cccnc12 | 6.51 µM (active) | 7.93% | 
CN(C)S(=O)(=O)N1CCC(Oc2cccc(C(=O)NC3CCCCCC3)c2)CC1 | inactive |  | 
CCCn1c(-c2cccc([N+](=O)[O-])c2)nc2c1c(=O)[nH]c(=O)n2Cc1ccccc1 | inactive | 1.66% | 
Cc1ccn2c(C(=O)NNC(=O)Nc3ccc(Cl)cc3)c(C)nc2c1 | inactive | -7.08% | 
N#Cc1ccc(Cl)cc1NC(=O)CNCc1cccs1 | inactive | 4.81% | 
Cc1onc(-c2ccccc2Cl)c1C(=O)NCCCc1ccccc1 | inactive | -24% | 
